TROY signal inh: inhibitors of TROY-driven NF-kB signaling, primary screen, Q293 LMP1-TROYcd cells, NF-kB luciferase, uHTS; Q293 LMP1-TROYcd NF-kB luciferase reporter, 4 h; inhibition, % at 10 µM; 360,000 tested, 0.98% active;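 active = compounds whose plate-normalised and pattern-corrected inhibition of the luciferase reporter signal at the single screening dose is 50% or more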
LGR2 antag: inhibitors of bursicon-induced LGR2 CRE-luciferase signal, primary screen, cell-based, HEK293, CRE-luciferase reporter, bursicon stimulation; Drosophila bursicon receptor LGR2 (rickets); bursicon-stimulated, 4 h; inhibition, % at 9.99 µM; 380,000 tested, 0.35% active; AID 720647, 2013;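 active = drop in luminescence signal, shown as inhibition above about 50% in the replicate tests, limit read from the data, passing the limit was not always enough; inconclusive = probably only some replicates passing the limit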;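 note: agonist challenge used bursicon conditioned medium at about half maximal strength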
LMP1 NFkB inh: EBV LMP1-driven NF-kappaB luciferase reporter inhibitors, primary screen, cell-based, luminescence, single point | LMP1-induced NF-kappaB luciferase reporter cells | 350,000 tested, 0.69% active | AID 504558, 2011 | inhibition, % at 12.5 µM; in the data active = inhibition above about 41%; inconclusive = no clear call, values can overlap the other calls;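 note: 0% = neutral control wells and 100% = reference inhibitor control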
TWEAK-Fn14 inh: inhibitors of TWEAK-Fn14 signaling, primary screen, luciferase reporter cells, uHTS; 360,000 tested, 2% active; TWEAK-stimulated Fn14 reporter cells, luciferase luminescence, 8 h; inhibition, % at 10 µM; in the data active = inhibition above about 50%
EWS-Fli block: EWS/Fli-driven NR0B1 reporter inhibitors, primary screen, A673 cells, NR0B1 luciferase, luminescence, MLPCN library | inhibition, % at 12.6 µM | 350,000 tested, 0.67% active | viability-normalised;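 active = mean inhibition of at least 50% after viability correction, with every replicate also passing that limit; inconclusive = mean reaches 50% but only one of two replicates passes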;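 note: firefly luciferase signal divided by Alamar Blue viability fluorescence both relative to DMSO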
An asterisk follows results filed as active; ? = inconclusive; nt = no result given. In the library only some 2.5% were active in any assay of this set; here they are far more common.

SMILES	TROY signal inh	LGR2 antag	LMP1 NFkB inh	TWEAK-Fn14 inh	EWS-Fli block
COc1ccc(CN(C)C[C@H]2Oc3c(NC(=O)NC4CCCCC4)cccc3C(=O)N([C@H](C)CO)C[C@H]2C)cc1	nt	34	nt	nt	3
COc1ccc(/C=N/NC(=S)Nc2cccc(C(=O)O)c2)cc1	-39	75*	25	50*	2
CSCC(CO)NS(=O)(=O)c1ccc(C)cc1 (stereo not given)	57*	4	2	23	-2
CO[C@@H]1CN(C)C(=O)c2cc(NC(=O)NC(C)C)ccc2OC[C@@H](C)N(Cc2ccc(-c3ccccn3)cc2)C[C@@H]1C	nt	-2	nt	nt	0
CCCNC(=O)Nc1ccc2c(c1)C(=O)N(C)C[C@@H](OC)[C@H](C)CN(C(=O)C1CCOCC1)[C@@H](C)CO2	nt	3	nt	nt	-6
COc1ccc(C(=O)Nc2nnc(Cc3ccc(OC)c(OC)c3)s2)c(OC)c1	-15	-39	-6	82*	-83
Cc1cc(C(=O)Nc2ccc(Cl)cc2)c(C)n1Cc1cccs1	51*	-16	-53	60*	-62
CC(C)CC#Cc1ccc2c(c1)O[C@H](CN(C)Cc1cccc(F)c1)[C@@H](C)CN([C@@H](C)CO)S2(=O)=O	nt	10	nt	nt	62*
OCCN1CCN(C(=S)Nc2ccccc2)CC1	3	-7	1	-11	2
CCCNC(=O)N(C)C[C@H]1Oc2cc(-c3ccc(C)cc3)ccc2S(=O)(=O)N([C@@H](C)CO)C[C@H]1C	nt	-13	nt	nt	3
COc1ccccc1NC(=O)N1CC(=O)N2[C@H](CO)[C@@H](c3ccc(C#Cc4ccc(F)cc4)cc3)[C@@H]2C1	nt	11	nt	nt	nt
Cc1ccc(C(=O)Nc2ccc(N3CCN(C)CC3)cc2)cc1C	57*	9	24	75*	15
O=C(CCN1C(=O)/C(=C/c2ccccc2F)SC1=S)NCCCN1CCOCC1	6	-4	13	50*	-4
Cc1ccc(S(=O)(=O)Nc2ccc3c(c2)C(=O)N([C@@H](C)CO)C[C@H](C)[C@H](CN(C)C(=O)C2CCCCC2)OCCCC[C@H](C)O3)cc1	nt	-6	nt	nt	7
COc1ccc2cc(-c3cc(C(=O)O)c4ccccc4n3)ccc2c1	25	nt	66*	75*	nt
Cc1ccc2nc(NNC(=O)c3ccc(S(=O)(=O)N4CCc5ccccc5C4)cc3)sc2c1	-8	34	59*	14	26
C[C@@H]1CN([C@@H](C)CO)C(=O)c2cc(NC(=O)C3CC3)ccc2O[C@@H]1CN(C)S(C)(=O)=O	nt	-8	nt	nt	3
Cc1cccc(S(=O)(=O)N2CCCCN3[C@@H](CO)[C@@H](c4ccc(C#C[C@@H](C)O)cc4)[C@@H]3C2)c1	nt	6	nt	nt	13
N/C(=N\OC(=O)c1cccc(Br)c1)c1ccccn1	66*	77*	45*	86*	nt
C[C@@H]1CN([C@@H](C)CO)C(=O)c2cccc(NC(=O)Nc3ccc(C(F)(F)F)cc3)c2O[C@@H]1CN(C)CC1CC1	nt	16	nt	nt	0
COc1ccc(NC(=O)/C(Cl)=C(/Cl)S(=O)Cc2ccccc2)cn1 (stereo not given)	63*	nt	83*	98*	nt
Cc1cc(O)c(-c2cc(O)c(C)cc2O)cc1O	-1	19	-30	21	70*
Cc1ccccc1NC(=O)Nc1ccc2c(c1)C(=O)N(C)[C@@H]1CC[C@H](CC(=O)O)O[C@@H]1CO2	nt	-13	nt	nt	10
O=C(N/C(=C\c1ccc(Br)cc1)C(=O)N1CCOCC1)c1ccc(Br)o1	18	3	-1	-10	-10
Cc1cc(C(=O)COC(=O)c2ccc[nH]c2=O)c(C)n1-c1ccccc1	71*	nt	47*	58*	-11
SMILES	TROY signal inh	LGR2 antag	LMP1 NFkB inh	TWEAK-Fn14 inh	EWS-Fli block
Cc1ccc(/C=N/NC(=O)Cn2nnc(N)n2)o1	-1	6	-2	87*	0
C[C@H]1CN([C@@H](C)CO)C(=O)c2cc(/C=C/c3ccccc3)cnc2O[C@H]1CN(C)C(=O)c1ccc(F)cc1	nt	-1	nt	nt	2
O=C(Nc1ccc2c(c1)OCCO2)C1CCN(C(=O)c2ccc(Br)cc2)CC1	-18	nt	6	-4	nt
CC(C)NC(=O)Nc1ccc2c(c1)C(=O)N([C@H](C)CO)C[C@H](C)[C@H](CN(C)Cc1ccc(C(=O)O)cc1)O2	nt	4	nt	nt	-1
C[C@@H]1CN([C@H](C)CO)C(=O)c2cccc(NC(=O)C3CCOCC3)c2O[C@H]1CN(C)Cc1ccc(Oc2ccccc2)cc1	nt	-4	nt	nt	4
CC(=O)NNc1ncnc2c1cnn2-c1ccc(C)c(C)c1	54*	-5	7	66*	-43
CCOC(=O)CSc1nc(C(C)C)nc2sc(C)c(C)c12	-18	-5	-2	-3	2
Cc1sc(NC(=O)c2cccc([N+](=O)[O-])c2)c(C(N)=O)c1-c1ccc(C(C)(C)C)cc1	69*	nt	15	64*	nt
CCC(=O)N1[C@H](C#N)[C@@H](c2ccccc2-c2ccccc2)[C@H]1CO	nt	nt	nt	nt	-1
CCCC1CCC(C(=O)n2nc(N)c3cc4ccc(OC)cc4nc32)CC1 (stereo not given)	18	12	6	30	0
Cc1cc(NC(=O)CSc2nnc(-c3ccco3)n2C)no1	-4	8	71*	-6	-6
CCCNC(=O)N1[C@H](CO)[C@H](c2ccccc2)[C@H]1CNC(=O)C1CCC1	nt	-14	nt	nt	nt
O=C1NC[C@H](CCCCN2C[C@H](Cc3ccccc3)N(CCC3CCCCC3)C(=O)C2=O)N(CCC2CCCCC2)C1=O	77*	5	nt	27	3
N#CNC(=Nc1cccc(F)c1)SCc1ccccc1F	59*	1	-4	0	-39
O=C(Nc1nc2ccccc2s1)c1ccc(OCC2CCCO2)cc1 (stereo not given)	78*	43	7	93*	16
CC(C)n1cc(/C=N/Nc2ccc(C(=O)O)cc2)c2ccccc21	62*	-1	5	81*	-15
Cc1cccc(-c2ccc([C@H]3[C@H]4CN(C(=O)c5ccc6c(c5)OCO6)CCCCN4[C@H]3CO)cc2)c1	nt	-14	nt	nt	17
COc1cc2ccccc2ccc1=NO	22	17	38	62*	-5
Cc1ccc(S(=O)(=O)Nc2nc3ccccc3nc2Nc2cccc(S(=O)(=O)N3CCCC3)c2)cc1	54*	3	5	69*	1
O=C(CSc1nnc(-c2ccccc2)o1)c1nnc(-c2ccccc2)o1	-7	11	-2	-1	nt
Cc1ccccc1S(=O)(=O)N1CC(=O)N2[C@H](C1)[C@H](c1ccc(C#CC3CC3)cc1)[C@@H]2CO	nt	11	nt	nt	5
CCOCCCNC(=O)CN1C(=O)/C(=C\c2ccc(C)cc2)Sc2ccccc21	-10	3	69*	24	-13
C[C@@H]1CN([C@H](C)CO)C(=O)c2cc(NC(=O)NC3CCCCC3)ccc2O[C@@H]1CN(C)Cc1ccc(Cl)c(Cl)c1	nt	-17	nt	nt	-3
COc1cccc(/C=N/Nc2cc(Cl)nc(C)n2)c1O	7	-41	-2	34	-5

Bioassay records as filed in PubChem.
